LDHA block: blocks human lactate dehydrogenase A; 480,000 compounds, 0.15% hits; purified LDHA, NADH/diaphorase-resazurin fluorescence; stronger effect = lower value; P00338; activity change, % (values are at about 110 or 230 µM); in the data active means activity change below about -30%; inconclusive means mostly about -25% to -30%;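 further: plate controls were DMSO wells for no effect and wells without enzyme for full effect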
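Resorufin fluorescence (ex540/em590), read at 0 and 20 min after diaphorase/resazurin addition, reports the NADH left after a 5 min room-temperature reaction of 2 nM human LDH5 with 0.06 mM NADH and 0.2 mM pyruvate.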
FUS yeast rescue: FUS proteinopathy suppression in yeast; S. cerevisiae FUS-expressing, growth rescue, OD600, 24 h; Potency, µM (doses to about 76.6 µM), hits mostly activators; 390,000 compounds, 0.24% hits; AID 1347120;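 further: potency means the concentration at half of the fitted maximal effect; plate controls were DMSO vehicle for no effect and reference control for full effect; nearly all actives have a fitted effect of over 55% in size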
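FUS-expressing yeast, raffinose-pregrown, induced in 2% galactose minimal medium at OD 0.005; compounds in a dilution series, 24hr at 30C. Growth restoration read as absorbance at 600 nm. CP55940 positive control, DMSO negative.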
TDP43 rescue: TDP-43 toxicity inhibition in yeast; AID 652104; Potency, µM (series often up to 46.1 µM), for the others: top-dose growth rescue (activation), actives largely listed as activators; TDP-43 expressing yeast growth rescue, BacTiter-Glo, 24 h; 410,000 compounds, 1.8% hits; further: potency means the concentration at half of the fitted maximal effect; % of control where 0% means no effect; nearly all actives have a fitted effect of over 50% in size
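Galactose-induced TDP-43 yeast, OD600=0.02, compound pinned; 24 hr, 30 deg C; BacTiter-Glo luminescence for growth. Inhibitors of TDP-43 toxicity read as activators.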
PTHR1 agonist: PTHR1 (human) receptor agonism | Q03431 | HEK293 GP2 PTHR1 cells, GloSensor cAMP luminescence, 1 h | Potency, µM (titrated, usually from 115 µM), inactives show top-dose activation, actives largely listed as activators | 410,000 compounds, 0.075% hits | AID 743266; further: potency means the concentration at half of the fitted maximal effect; nearly all actives have a fitted effect of over 55% in size
Target sequence (Q03431 whole entry, looked up): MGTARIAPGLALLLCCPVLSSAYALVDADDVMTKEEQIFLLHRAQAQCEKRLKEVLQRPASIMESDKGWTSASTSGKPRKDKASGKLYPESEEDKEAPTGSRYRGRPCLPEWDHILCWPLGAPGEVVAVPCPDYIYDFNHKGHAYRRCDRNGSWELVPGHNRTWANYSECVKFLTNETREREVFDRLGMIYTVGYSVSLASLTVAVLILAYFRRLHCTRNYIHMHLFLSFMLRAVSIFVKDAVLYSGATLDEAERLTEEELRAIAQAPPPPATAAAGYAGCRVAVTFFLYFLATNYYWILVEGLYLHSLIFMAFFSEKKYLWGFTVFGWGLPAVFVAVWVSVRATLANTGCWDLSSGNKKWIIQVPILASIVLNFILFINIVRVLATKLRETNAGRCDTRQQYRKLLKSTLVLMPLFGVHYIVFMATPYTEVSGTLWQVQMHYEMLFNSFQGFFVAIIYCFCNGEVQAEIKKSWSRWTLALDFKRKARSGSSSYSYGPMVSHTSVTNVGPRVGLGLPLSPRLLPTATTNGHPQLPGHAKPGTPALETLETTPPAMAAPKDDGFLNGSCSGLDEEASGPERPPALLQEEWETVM
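HEK-293-derived GP2 cells expressing PTHR1 and a GloSensor cAMP reporter, 3,000/well, plated overnight, given luciferin plus IBMX (each 0.5 mM as added) for 1 h at 37 °C, then compound for 1 h at 37 °C. Luminescence was read after 15 min at room temperature.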
aSyn rescue: alpha-synuclein toxicity inhibition in yeast | Yeast expressing alpha-synuclein, growth rescue, BacTiter-Glo, 24 h | Potency, µM (top dose mostly 46.1 µM), inactives show at the top dose growth rescue (activation), hits mostly activators | 370,000 compounds, 0.14% hits; further: potency means the concentration at half of the fitted maximal effect; % of control where 0% means no effect; nearly all actives have a fitted effect of over 65% in size
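Galactose-induced alpha-syn yeast (OD600=0.02, raffinose-pregrown) + pinned cpd, 24 hr, 30 deg C; growth by BacTiter-Glo luminescence. Growth restoration scores as activation.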
Abeta rescue: restores growth of yeast expressing A-beta42 peptide | Potency, µM (titrated, usually from 46.1 µM), most hits filed as activators | 410,000 compounds, 0.063% hits | yeast expressing A-beta42, growth rescue, OD600, 48 h; response scale: 0% DMSO, 100% iron-clioquinol control; further: potency means the concentration at half of the fitted maximal effect; nearly all actives have a fitted effect of over 55% in size
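Yeast A-beta toxicity model in growth medium with pinned compounds, 48 h at 30 C; growth read as absorbance at 600 nm. Normalized to FeCl3/clioquinol equimolar mix (positive) and DMSO (negative).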
Numbers without * were called inactive; i = inactive; ? = inconclusive; · = no result shown; [ ] = remark or other dose. Rows were chosen to be rich in hits. Some 1.9% of all compounds tested hit in one or more screens of this group. Unless noted, the call rests on the fitted dose curve; in most records, active means well fitted curve in the direction sought with a large enough effect; inconclusive means small, poorly fitted or top-dose-only effect, or another doubt; inactive means no such curve, though single readings can be large; an effect the other way counts as inactive or inconclusive.

SMILES	LDHA block	FUS yeast rescue	TDP43 rescue	PTHR1 agonist	aSyn rescue	Abeta rescue
Cc1cc(N2CCN(c3ccccc3)CC2)n2cnnc2n1	3	i	8%	i	·	i
COc1ccccc1NC(=O)COC(=O)CCS(=O)(=O)c1ccc(C)c(C)c1	0	·	·	·	·	·
CCOC(=O)c1c(C)oc2c1C(=O)c1ccccc1C2=O	7	i	3.2µM*	-20%	-4%	i
CC(=O)N1N=C(c2cccs2)CC1c1ccc(Br)cc1 (stereo not given)	-1	i	25µM*	-57%	3%	i
CCc1ccc(OC(=O)c2cc(OC)c(OC)c(OC)c2)c(Br)c1	-1	·	·	·	·	·
O=c1[nH]c(C2CCCN(S(=O)(=O)c3ccccc3Cl)C2)nc2c1nnn2Cc1ccc2c(c1)OCCO2 (stereo not given)	-2	14µM*	2%	-81%	0%	·
Cc1cccc(Cc2c(C)nc3c(C(=O)NCc4ccco4)cnn3c2C)c1	8	13µM*	5%	i	10%	i
O=C(COc1ccc(-c2ccccc2)cc1)Nc1cccnc1	0	i	22µM*	-23%	-9%	i
O=C(N/N=C/C(Br)=C/c1ccccc1)NC1CCCCC1	2	i	?	-21%	10%	i
O=C(COC(=O)c1cccnc1Cl)c1cccc(Cl)c1	0	i	11µM*	-28%	·	i
COc1ccc(C2Nc3cccc4cccc(c34)N2)cc1	2	i	?	i	-8%	i
COc1ccccc1NC(=O)COC(=O)/C=C/c1cccs1	-3	·	14µM*	-25%	6%	i
FC(F)(F)c1ccc(Cl)c(N/N=C/c2ccccc2Cl)c1	8	·	·	·	·	·
CCCNC(=O)NC(=O)CN1CCCCC1	7	·	·	·	·	·
COc1ccc(CC(=O)NC2CCCc3ccccc32)cc1 (stereo not given)	-4	i	18µM*	-13%	-1%	i
COc1cc(/C=C/C(=O)N2CCCN(C(=O)/C=C/c3cc(OC)c(OC)c(OC)c3)CC2)cc(OC)c1OC	-2	i	-18%	i	0%	i
N#Cc1c(-c2ccc(Cl)cc2)cc(-c2ccccc2)nc1SCC(=O)O	-9	i	8%	-36%	-54%	i
COc1cccc(OC)c1C(=O)NCCc1csc(-c2ccc(Cl)cc2)n1	1	i	22µM*	i	·	i
O=C(NCC1COc2ccccc2O1)c1nn(Cc2ccccc2)c(=O)c2ccccc12 (stereo not given)	7	·	·	·	·	·
CN(C(=O)CSc1nc(CN2CCOCC2)nc2ccccc12)C1CCS(=O)(=O)C1 (stereo not given)	0	·	·	·	·	·
Clc1cccc(-n2ncc3c(NC4CCCCCC4)ncnc32)c1	3	i	35µM*	-37%	·	i
CCOCc1nnc(NC(=O)c2cc(Cl)ccc2OC)s1	-5	i	13µM*	i	11%	i
COc1cc(C(=O)Nc2oc3c(C)cccc3c(=O)c2-c2ccccc2)cc(OC)c1OC	0	·	·	·	·	·
O=C(COC(=O)c1ccc2ncsc2c1)NCc1cccc(Cl)c1	-5	i	28µM*	-45%	8%	i
CC(NC(=O)c1ccc2c(c1)N(Cc1ccccc1)C(=O)c1ccccc1S2=O)c1ccc2c(c1)OCCO2 (stereo not given)	-2	·	·	·	·	·
SMILES	LDHA block	FUS yeast rescue	TDP43 rescue	PTHR1 agonist	aSyn rescue	Abeta rescue
COc1ccc(N2C(=O)CC(N3CCC(O)(c4ccc(Br)cc4)CC3)C2=O)cc1 (stereo not given)	-5	i	20µM*	-15%	9%	i
COc1ccc(-c2cc3nc(NCC4CCCCC4)n(C)c(=O)c3s2)cc1OC	-5	i	20µM*	-56%	30%	22µM*
Cc1oc(-c2ccccc2Cl)nc1CSCC(=O)NC1CCCC1	-2	i	?	-4%[57.5 µM]	3%	i
CC(=O)NC(=S)Nc1cccc([N+](=O)[O-])c1	-14	i	?	i	4%	i
COc1ccc(N2CCN(c3nc4ccccc4nc3NS(=O)(=O)c3ccccc3)CC2)cc1	2	i	20µM*	-34%	-17%	i
O=[N+]([O-])c1cc(F)c2cccnc2c1O	13	i	4µM*	-6%	?	?
COc1ccc(NC(=O)c2cc(-c3cc(F)ccc3OC)n[nH]2)c(OC)c1	-2	i	20µM*	-18%	-17%	i
O=C(CSc1ccc(-c2ccc(F)cc2)nn1)N1CCCc2ccccc21	-1	i	22µM*	-32%	4%	i
CCOc1nc(Nc2ccc(Cl)cc2)nc(OCC)n1	-1	i	11µM*	-12%	-2%	i
CCOC(=O)c1c(NC(=O)COC(=O)c2ccc([N+](=O)[O-])cc2)sc(C(=O)N(C)C)c1C	-3	i	12%	i	4%	?
CCC(C)NCCCOc1ccc(Cl)cc1C(C)(C)C (stereo not given)	-41*	·	-2%	-16%	1%	i
Cc1ccc(Nc2nc(C)cc(C)n2)c(Br)c1	-1	i	10µM*	-9%[57.5 µM]	-3%	i
CCC(=O)N1CCN(c2ccc(NC(=O)c3ccc4c(c3)OCCO4)cc2)CC1	-1	i	-24%	i	-5%	i
Clc1ncnc2scc(-c3ccccc3)c12	0	i	19%	-12%[57.5 µM]	15%	i
Cc1ccc(-c2cc(C(=O)N3CCN(c4ccc(O)cc4)CC3)c3ccccc3n2)cc1	-2	?	16µM*	-24%	6%	i
S=c1[nH]nc(CCCOc2ccc(Cl)cc2Cl)n1CC1CCCO1 (stereo not given)	7	·	·	·	·	·
Cc1ccccc1OCC(O)CN1C(=O)c2ccccc2C1=O (stereo not given)	0	i	30%	i	10%	i
CCc1sc(C(=O)NCC(C)C)cc1C	0	·	·	·	·	·
Cc1cc(C)c(S(=O)(=O)NCc2cccs2)cc1C	2	i	13%	-50%	11%	i
Cc1occc1-c1nnc(SC(C(=O)NCc2cccnc2)C(C)C)o1 (stereo not given)	-3	·	·	·	·	·
CCCCCCCn1c(NC(=O)CC)nc2ccccc21	2	i	?	i	?	22µM*
Cc1cccc(N2CCN(C(=O)CSc3ccsc3[N+](=O)[O-])CC2C)c1 (stereo not given)	1	i	18µM*	-23%	9%	?
COc1ccc(OC)c(NC(=O)c2cc(-c3ccc(F)cc3OC(C)C)n[nH]2)c1	0	?	22µM*	-12%	-8%	i
CCCNc1c(NC(=O)c2ccccc2)c(=O)oc2ccccc12	1	·	·	·	·	·

Screens deposited in PubChem BioAssay by National Center for Advancing Translational Sciences (NCATS).
